TTR transcr act: TTR transcription activation, primary screen; SH-SY5Y TTR promoter Gaussia luciferase, luminescence; 100% = recombinant luciferase protein wells; activation, % at 16.7 µM; actives 1.3% (n = 92,000);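 active = activation above the mean of all tested compounds plus 3 SD, cut at about 9.5% in these data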;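 note: cells exposed to compounds for one day before reading; 0% = median of all test compound wells on the plate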
HuH7 TTR inh: HuH7 TTR transcription inhibition, counter-screen. shares compounds with TTR transcr act. HuH7 TTR promoter-Gaussia luciferase reporter, luminescence. inhibition, % at 16.7 µM. actives 4% (n = 1,100);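 active = average inhibition above the solvent-only control wells' mean plus 3 SD, cut at about 15% in these data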;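 note: 0% = cells with DMSO only and 100% = cells with inhibitor control FD; inhibitors lower well luminescence so higher value means more inhibition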
TTR act confirm: confirmation of human transthyretin transcription activators | 1,100 tested, under 10 active | AID 1117280 | shares compounds with TTR transcr act | SHSY5Y TTR promoter Gaussia luciferase, luminescence; 100% = purified Lucia enzyme wells, no cells | activation, % at 16.7 µM;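 active = mean activation above a set limit taken from the earlier primary screen, cut at about 11% in these data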;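 note: 0% = DMSO-treated cells and 100% = recombinant Lucia luciferase without cells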
The depositor's hits bear a star. Shown is part of a subset that was picked to be rich in hits.

SMILES	TTR transcr act	others
CCOc1cc2c(C)cc(=O)oc2cc1Cl	0
CCC1(C)C2(C#N)C(N)=NC(OC)(OC)C12C#N (centres undefined)	16*	HuH7 TTR inh=-4;TTR act confirm=-1
O=C(NC(=S)Nc1ccc2ncccc2c1)c1ccccc1	-1
CCc1cccc(NS(=O)(=O)c2ccc3c(c2)NC(=O)CC(=O)N3)c1	0
O=c1nc(SCc2ccc(Cl)cc2)nc(-c2ccccc2)[nH]1	-1
Cc1cc(Cl)nc2c(C(C)C)cccc12	17*	HuH7 TTR inh=-10;TTR act confirm=-1
C[C@@H]1CN([C@H](C)CO)C(=O)CCCn2nncc2CO[C@H]1CN(C)S(=O)(=O)c1ccc2c(c1)OCCCO2	-1
O=C(Nc1ccc(N2CCCCC2)cc1)c1ccc2ccccc2n1	-4
Cn1c(=O)c(C(=O)c2ccc(S(C)(=O)=O)c(Cl)c2Cl)c(O)c2ccccc21	0
O=C1OCCN1N=Cc1ccco1	2
O=C(c1ccc2c(=O)n3c(nc2c1)CCCCC3)N1CCc2ccccc21	-1
O=C(NCCCO)/C(=C\c1ccco1)NC(=O)c1ccco1	-1
c1ccc(-c2cc(-c3ccncc3)nc3ccc4ccccc4c23)cc1	11*	HuH7 TTR inh=12;TTR act confirm=-1
Cc1ccc(NC(=S)N(CCC(C)C)C(C)c2ccncc2)c(Cl)c1 (centres undefined)	-1
[N-]=[N+]=N[C@@H](CCN1CC[C@H](O)CCC1=O)c1ccccc1	4
Cc1c(C2(O)CCCCC2)[nH]c2ncccc12	11*	HuH7 TTR inh=-16;TTR act confirm=0
O=C(CSc1nnc(Cc2ccccc2)n1-c1cccc(Cl)c1)N1CCOCC1	22*
O=C(Cn1ccccc1=O)c1cccs1	17*	HuH7 TTR inh=-12;TTR act confirm=-1
CC(=O)c1cccc(Nc2nc(N3CCOCC3)nc(N3CCOCC3)n2)c1	0
CC(C)[C@H](NC(=O)OCc1ccccc1)C(=O)N[C@@H](Cc1ccccc1)C1(O)CN(C)C(C(=O)NCc2ccccn2)CO1 (some centres undefined)	1
CC(C)(O)[C@H](O)COc1c2ccoc2cc2oc(=O)ccc12	6
C[C@@H]1CCCCO[C@H](CN(C)S(=O)(=O)c2cccs2)[C@H](C)CN([C@@H](C)CO)C(=O)c2cc(NC(=O)NC3CCCCC3)ccc2O1	0
CC(=O)Nc1sc2c(c1-c1nc3ccccc3s1)CNC2	0
CCCCN1C(=O)c2ccccc2NC1c1ccc(OC)c(COc2ccc(NC(C)=O)cc2)c1 (centres undefined)	-1
COC(=O)CCCNC(=O)c1ccc2nc(Cc3ccc(OC)cc3)oc2c1	1
SMILES	TTR transcr act	others
CCCCOc1cccc2c(=O)n(CC(=O)Nc3ccc4c(c3)OCCO4)ccc12	5
COc1ccc2c(Cl)cc(NC(=O)Nc3c(C)cccc3C)nc2c1	2
CC(C)(C)[C@@H]1CCC(=O)N(CC[C@H](N=[N+]=[N-])c2ccccc2)CC1	0
O=C(CSc1nc2ncccc2[nH]1)Nc1ccccc1-c1ccccc1	0
O=C1NC[C@@H](CCCCN2C[C@H](Cc3ccc(O)cc3)N(CCc3ccccc3)C(=O)C2=O)N(CCc2ccccc2)C1=O	1
CC1CCc2sc3nc(NCc4ccco4)n4ncnc4c3c2C1 (centres undefined)	2
CCCNC(=O)C(Cc1cccc(C#N)c1)NC(=O)c1ccc(C#N)cc1 (centres undefined)	3
CC1(C(=O)NCc2cccc3ccccc23)CCN1Cc1ccccc1OC(F)F (centres undefined)	-1
CCOC(=O)C1(Cc2ccc(OC)cc2)CCN(C(=O)C2CCCO2)CC1 (centres undefined)	2
COc1cccc(NC(=O)CN(C)C(=O)c2cc(S(=O)(=O)Nc3ccccc3OC)ccc2C)c1	4
CCOC(=O)C1=CN(Cc2cccc(F)c2)S(=O)(=O)N(C)C1CCc1ccccc1 (centres undefined)	1
CCOC(=O)C1=C(C)OC(N)=C(C#N)C1c1cc2c(cc1[N+](=O)[O-])OCO2 (centres undefined)	-2
COc1ccc(-c2noc(-c3cccs3)n2)cc1OC	22*	HuH7 TTR inh=35*;TTR act confirm=-1
O=C(c1cccc([N+](=O)[O-])c1)N1CCN(S(=O)(=O)/C=C/c2ccccc2)CC1	0
COc1ccc(NC(=O)CCN2C(=O)NC3(CCCC3)C2=O)cc1Cl	2
O=C(N/N=C/C=C\c1ccco1)c1ccccn1	-1
O=C(CCc1nnc(C2CCCCC2)o1)NCCCOc1cccnc1	-1
O=C(c1ccco1)N1CCN(C2CN(Cc3ccc(F)cc3)S(=O)(=O)C2)CC1 (centres undefined)	2
CCC(C)NC(=S)Nc1ccc(C(=O)OC)cc1 (centres undefined)	-2
COc1ccccc1NC(=O)Cc1noc(CSc2nnc(N)s2)n1	11*	HuH7 TTR inh=-21;TTR act confirm=1
O=C(NNS(=O)(=O)c1ccc(F)cc1F)c1csc(-c2cccnc2)n1	19*	HuH7 TTR inh=-13;TTR act confirm=0
Cc1ccc(S(=O)(=O)NC(=O)Nc2ccc(OC(F)F)cc2)cc1	-2
CCOC(=O)C1(Cc2ccccc2)CCN(Cc2cn[nH]c2-c2ccccc2)CC1	-1
Cc1cccnc1NC(=S)NC(=O)/C=C/c1ccco1	12*	HuH7 TTR inh=0;TTR act confirm=0
CC(=O)c1ccc(NC(=O)CSCC(=O)Nc2ccc3ccccc3c2)cc1	11*	HuH7 TTR inh=-26;TTR act confirm=4
SMILES	TTR transcr act	others
CCCC1CCC(C(=O)n2nc(N)c3cc4ccc(OC)cc4nc32)CC1 (centres undefined)	-1
CCCCn1nc2cc(C(=O)NCCc3cccs3)ccc2c1OCC	-4
O=C(Nc1ccon1)C12CC3CC(C1)CC(n1cnc([N+](=O)[O-])n1)(C3)C2	0
CCCNC(=O)c1ccc(SC)cc1OC	2
COc1ccc(S(=O)(=O)N2CCN(C(=O)c3ccco3)CC2)c(C)c1C	2
COc1ccc(S(=O)(=O)N2CCCC2C(=O)NCc2ccccc2Cl)cc1 (centres undefined)	-2
O=C(NNc1cc(N2CCOCC2)nc(N2CCOCC2)n1)c1ccc(Cl)c(Cl)c1	2
O=C(c1ccccc1)c1ccc(C(=O)N2CCOCC2)cc1	7
O=c1oc2ccccc2n1Cc1cccc(C(F)(F)F)c1	3
CSc1nnnn1-c1ccc(C(=O)O)cc1	19*	HuH7 TTR inh=-7;TTR act confirm=0
CC[C@@]12C(=O)N(c3cccc(Br)c3)C(=O)N1[C@H](c1cccc(C)c1)[C@@H]1C(=O)N(Cc3ccccc3)C(=O)[C@@H]12	-4
C[C@@]12C(=O)N(CCO)CC(=O)N1[C@H](/C=C/c1ccccc1)[C@@H]1C(=O)N(c3ccccc3)C(=O)[C@@H]12	23*	HuH7 TTR inh=-3;TTR act confirm=0
COC[C@H]1CCCN1c1ccc2c(c1)OCCCN(C1CC1)S2(=O)=O	0

Assay outcomes as filed in PubChem BioAssay.
